# According to the supplement of paper PMC8007513:
# Counter-ions that a name gives are not always drawn. ± gives the standard error. Screen size: about 1,300 compounds; about 130 (10%) showed an effect of 50% or more. Only a selection was taken, and strong results are over-represented in it overall.
# Test system: Trichoderma virens ATCC 9645
# Assay: growth yield (OD600) with compound + IPBC relative to untreated control; higher = less growth inhibition
# Conditions: compound concentration: 100 uM, IPBC concentration: 200 ng/ml
# Procedure, shortened: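 Library compounds (100 μM final), with or without a co-applied biocide (200 ng ml^−1), were added to 100 μl aliquots of Trichoderma virens ATCC 9645 spores at 15,000 spores ml^−1 in potato dextrose broth. Cultures were grown at 30 °C in 96-well plates, and OD600 was measured at 40 h and 72 h. Each growth value is a mean of duplicate screens, expressed relative to the control with neither agent.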
compound,measurement,setting,value
O=C1CCc2ccc(OCCCCN3CCN(c4cccc(Cl)c4Cl)CC3)cc2N1 [Aripiprazole] + CCCCNC(=O)OCC#CI [3-iodo-2-propynyl butylcarbamate (IPBC)],growth yield,40 h,81.8 ± 2.1%
same,growth yield,72 h,94.2 ± 1.5%
CC(=O)Oc1ccc(C(c2ccc(OC(C)=O)cc2)c2ccccn2)cc1 [Bisacodyl] + CCCCNC(=O)OCC#CI [3-iodo-2-propynyl butylcarbamate (IPBC)],growth yield,40 h,76.2 ± 2.2%
same,growth yield,72 h,86.8 ± 2.1%
CCCCCOC(=O)Nc1nc(=O)n([C@@H]2O[C@H](C)[C@@H](O)[C@H]2O)cc1F [Capecitabine] + CCCCNC(=O)OCC#CI [3-iodo-2-propynyl butylcarbamate (IPBC)],growth yield,40 h,99.28 ± 0.48%
same,growth yield,72 h,98.58 ± 0.84%
Cc1cccc(N(C)C(=S)Oc2ccc3ccccc3c2)c1 [Tolnaftate] + CCCCNC(=O)OCC#CI [3-iodo-2-propynyl butylcarbamate (IPBC)],growth yield,40 h,0%
same,growth yield,72 h,35.9 ± 0.84%
O=C(NCC(O)CO)c1c(I)c(C(=O)NCC(O)CO)c(I)c(N(CCO)C(=O)CO)c1I (centres undefined) [Ioversol] + CCCCNC(=O)OCC#CI [3-iodo-2-propynyl butylcarbamate (IPBC)],growth yield,40 h,103 ± 18%
same,growth yield,72 h,98 ± 13%
O=C(NCNC(=O)NC1C(=O)NC(=O)N1CO)NC1C(=O)NC(=O)N1CO (centres undefined) [Imidurea] + CCCCNC(=O)OCC#CI [3-iodo-2-propynyl butylcarbamate (IPBC)],growth yield,40 h,89 ± 7%
same,growth yield,72 h,92.5 ± 5.5%
CCCCCCNC(=O)n1cc(F)c(=O)[nH]c1=O [Carmofur] + CCCCNC(=O)OCC#CI [3-iodo-2-propynyl butylcarbamate (IPBC)],growth yield,40 h,21.9 ± 0.95%
same,growth yield,72 h,31.4 ± 0.32%
CC(C)(C)C(=O)OCOC(=O)[C@@H]1N2C(=O)[C@@H](NC(=O)[C@H](N)c3ccccc3)[C@H]2SC1(C)C [Pivampicillin] + CCCCNC(=O)OCC#CI [3-iodo-2-propynyl butylcarbamate (IPBC)],growth yield,40 h,125 ± 1.3%
same,growth yield,72 h,119.9 ± 0.73%
COc1ccc([C@@H]2CC(=O)c3c(O)cc(O[C@@H]4O[C@H](CO[C@@H]5O[C@@H](C)[C@H](O)[C@@H](O)[C@H]5O)[C@@H](O)[C@H](O)[C@H]4O)cc3O2)cc1O [Hesperidin] + CCCCNC(=O)OCC#CI [3-iodo-2-propynyl butylcarbamate (IPBC)],growth yield,40 h,86.41 ± 0.64%
same,growth yield,72 h,92.6 ± 2.2%
C[C@@H](O[C@H]1OCCN(Cc2n[nH]c(=O)[nH]2)[C@H]1c1ccc(F)cc1)c1cc(C(F)(F)F)cc(C(F)(F)F)c1 [Aprepitant] + CCCCNC(=O)OCC#CI [3-iodo-2-propynyl butylcarbamate (IPBC)],growth yield,40 h,113 ± 12%
same,growth yield,72 h,104 ± 8.8%
CN[C@H](CC(C)C)C(=O)N[C@H]1C(=O)N[C@@H](CC(N)=O)C(=O)N[C@H]2C(=O)N[C@H]3C(=O)N[C@H](C(=O)N[C@H](C(=O)O)c4cc(O)cc(O)c4-c4cc3ccc4O)[C@H](O)c3ccc(c(Cl)c3)Oc3cc2cc(c3O[C@@H]2O[C@H](CO)[C@@H](O)[C@H](O)[C@H]2O[C@H]2C[C@](C)(N)[C@H](O)[C@H](C)O2)Oc2ccc(cc2Cl)[C@H]1O [Vancomycin hydrochloride] + CCCCNC(=O)OCC#CI [3-iodo-2-propynyl butylcarbamate (IPBC)],growth yield,40 h,84.2 ± 0.95%
same,growth yield,72 h,98.27 ± 0.52%
NS(=O)(=O)c1cc(C(=O)O)cc(N2CCCC2)c1Oc1ccccc1 [Piretanide] + CCCCNC(=O)OCC#CI [3-iodo-2-propynyl butylcarbamate (IPBC)],growth yield,40 h,98.3 ± 13%
same,growth yield,72 h,101 ± 6.5%
O=C([O-])c1ccccc1-c1c2cc(Br)c(=O)cc-2oc2[c]([Hg+])c([O-])c(Br)cc12.[Na+].[Na+].[OH-] [Merbromin] + CCCCNC(=O)OCC#CI [3-iodo-2-propynyl butylcarbamate (IPBC)],growth yield,40 h,5.4 ± 0.64%
same,growth yield,72 h,3.99 ± 0.21%
N=C(N)NS(=O)(=O)c1ccc(N)cc1 [Sulfaguanidine] + CCCCNC(=O)OCC#CI [3-iodo-2-propynyl butylcarbamate (IPBC)],growth yield,40 h,89.6 ± 2.5%
same,growth yield,72 h,92.4 ± 2.6%
CCCc1cc(=O)[nH]c(=S)[nH]1 [Propylthiouracil] + CCCCNC(=O)OCC#CI [3-iodo-2-propynyl butylcarbamate (IPBC)],growth yield,40 h,90.1 ± 11%
same,growth yield,72 h,93 ± 6.4%
CN(C)/N=N/c1[nH]cnc1C(N)=O [Dacarbazine] + CCCCNC(=O)OCC#CI [3-iodo-2-propynyl butylcarbamate (IPBC)],growth yield,40 h,86.25 ± 0.48%
same,growth yield,72 h,93.03 ± 0.52%
C#C[C@]1(O)CC[C@H]2[C@@H]3CCC4=CC(=O)CC[C@@H]4[C@H]3CC[C@@]21C [Norethindrone] + CCCCNC(=O)OCC#CI [3-iodo-2-propynyl butylcarbamate (IPBC)],growth yield,40 h,55.1 ± 1.4%
same,growth yield,72 h,83.06 ± 0.63%
Cc1cccc(C)c1OCC(=O)N[C@@H](Cc1ccccc1)[C@@H](O)C[C@H](Cc1ccccc1)NC(=O)[C@H](C(C)C)N1CCCNC1=O [Lopinavir] + CCCCNC(=O)OCC#CI [3-iodo-2-propynyl butylcarbamate (IPBC)],growth yield,40 h,108 ± 5.4%
same,growth yield,72 h,111 ± 5.1%
CC[C@H]1OC(=O)[C@H](C)[C@@H](O[C@H]2C[C@@](C)(OC)[C@@H](O)[C@H](C)O2)[C@H](C)[C@@H](O[C@@H]2O[C@H](C)C[C@H](N(C)C)[C@H]2O)[C@](C)(O)C[C@@H](C)[C@@H]2N[C@@H](COCCOC)O[C@H]([C@H]2C)[C@]1(C)O [Dirithromycin] + CCCCNC(=O)OCC#CI [3-iodo-2-propynyl butylcarbamate (IPBC)],growth yield,40 h,89 ± 9.5%
same,growth yield,72 h,94.9 ± 6.4%
CNCCc1ccccn1 [Betahistine mesylate] + CCCCNC(=O)OCC#CI [3-iodo-2-propynyl butylcarbamate (IPBC)],growth yield,40 h,88 ± 8.3%
same,growth yield,72 h,92 ± 5.6%
OCCN(CCO)c1nc(N2CCCCC2)c2nc(N(CCO)CCO)nc(N3CCCCC3)c2n1 [Dipyridamole] + CCCCNC(=O)OCC#CI [3-iodo-2-propynyl butylcarbamate (IPBC)],growth yield,40 h,44.5 ± 1.6%
same,growth yield,72 h,57.37 ± 0.52%
CC(C(=O)O)c1ccc(C(=O)c2ccccc2)s1 (centres undefined) [Tiaprofenic acid] + CCCCNC(=O)OCC#CI [3-iodo-2-propynyl butylcarbamate (IPBC)],growth yield,40 h,77.83 ± 0.32%
same,growth yield,72 h,83.38 ± 0.32%
